TDP1 cell noCPT – qHTS for Inhibitors of human tyrosyl-DNA phosphodiesterase 1 (TDP1): qHTS in cells in absence of CPT; DT40 Tdp1-/- hTDP1 cells, no CPT, ATP luminescence, 48 h; Potency, µM (titrated, usually from 46.2 µM), usual class: inhibitors; AID 686978, 2013; actives 15% (n = 420,000); also: nearly all actives have a fitted effect of over 55% in size
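A cellular qHTS used chicken DT40 cells lacking endogenous Tdp1 but carrying stably transfected human TDP1. Compounds were applied without camptothecin, and cell growth kinetics were judged by ATP-dependent luminescence after ≥48 hr.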
DT40 TDP1 CPT – growth inhibition of DT40 Tdp1-/-;hTDP1 cells with camptothecin (screen for TDP1 inhibitors); Potency, µM (titrated, usually from 46.2 µM), actives largely listed as inhibitors; chicken DT40 Tdp1-/-;hTDP1 cells + 20 nM CPT, ATP luminescence, 48 h; AID 686979; actives 12% (n = 420,000); also: nearly all actives have a fitted effect of over 55% in size
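Chicken DT40 Tdp1-/- cells stably complemented with human TDP1 were seeded at 400 cells/well in medium containing 20 nM camptothecin, exposed to pin-transferred compounds, and grown at 37 °C for at least 48 hr. Viability was read as ATP luminescence.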
KB-V1 cytotox – KB-V1 MDR subline cytotoxicity. Potency, µM (highest dose often 46.1 µM), actives largely listed as cytotoxic. actives 3.4% (n = 400,000). KB-V1 MDR cells viability, CellTiter-Glo, 72 h; also: nearly all actives have a fitted effect of over 60% in size
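Following 72 h at 37 degrees C with compound, KB-V1 cell viability was read by CellTiter-Glo luminescence, medium being phenol-red-free DMEM plus 10% FBS; concentration-response parameters came from normalized, curve-fitted qHTS data.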
HT1080-NT tox – kills 2HG-producing HT-1080-NT fibrosarcoma cells. HT-1080-NT fibrosarcoma viability, CellTiter-Glo ATP luminescence, 48 h. Potency, µM (titrated, usually from 46.1 µM), usual class: cytotoxic. actives 1.6% (n = 360,000). AID 686970;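 also: NT is the 2HG producing partner of a matched IDH1 knockdown line; nearly all actives have a fitted effect of over 55% in size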
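Viability of the 2HG-overproducing fibrosarcoma line after 48 hours of compound exposure at 37 degrees C was determined by luminescence with CellTiter-Glo, and concentration-effect curves were then fitted and categorized.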
KB-3-1 cytotox – kills parental KB-3-1 adenocarcinoma cells. KB-3-1 viability, CellTiter-Glo ATP luminescence, 72 h. actives 1.4% (n = 400,000). AID 1347075. Potency, µM (series often up to 46.1 µM), hits mostly cytotoxic; also: nearly all actives have a fitted effect of over 60% in size
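Cytotoxicity in the drug-sensitive parental line KB-3-1 was scored as loss of CellTiter-Glo luminescence following 72 h incubation with compound. Values come from curve fitting of normalized concentration-response data.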
HT1080 IDH1KD tx – HT-1080 IDH1 knockdown cell toxicity (counter line); HT-1080 IDH1 knockdown viability, ATP luminescence, 48 h; Potency, µM (top dose mostly 46.1 µM), hits mostly cytotoxic; actives 2% (n = 360,000)
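Viability of IDH1-knockdown HT-1080 fibrosarcoma cells was assessed by CellTiter-Glo after 48 h at 37 °C with titrated compound; concentration-effect curves were classified by fit quality and response size.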
A number is an active result; n = inactive; u = inconclusive; x = no result given; [ ] = dose if it differs, or a comment. In the library only some 19% were active in any assay of this set; here they are far more common. Calls follow the shape of the dose curve; as a rule, active = well fitted curve in the direction sought with a large enough effect; inconclusive = small, poorly fitted or top-dose-only effect, or another doubt; inactive = no such curve, though single readings can be large; an effect the other way counts as inactive or inconclusive.

SMILES | TDP1 cell noCPT | DT40 TDP1 CPT | KB-V1 cytotox | HT1080-NT tox | KB-3-1 cytotox | HT1080 IDH1KD tx
O=C(COc1ccc(S(=O)(=O)N2CCCC2)cc1Cl)NCc1cccnc1 | n | n | u | n | n | n
Cc1cc(C)nc(NC(=NCCc2c[nH]c3ccc(Cl)cc23)NC(=O)c2ccccc2C)n1 | x | x | n | x | u | x
CCCCCCCCNCCS(=O)(=O)NN1CCOCC1 | n | n | n | n | n | n
O=C(O)c1cc(S(=O)(=O)N2CCCCC2)ccc1N1CCCCC1 | n | n | x | n | x | n
CCCS(=O)(=O)NCCc1sc2nc(-c3ccc(F)cc3)nn2c1C | 14.6µM | 20.6µM | x | x | x | x
O=S(=O)(Nc1cc(Sc2cccc3cccnc23)c(O)c2ccccc12)c1ccc(F)cc1 | 0.92µM | 0.581µM | u | 23.1µM | 3.26µM | 20.6µM
O=C(O)C(Cc1ccnc2ccccc12)=NO | n | n | n | u | u | n
O=C(COC(=O)Cc1c[nH]c2ccccc12)Nc1cccc(Br)c1 | u | n | n | n | n | n
COc1ccc(N(C(=O)C(C)C)S(=O)(=O)c2ccc3ccccc3c2)cc1 | u | 14.6µM | n | n | n | n
Cc1ccc2c(c1)N(C(=O)CCC(=O)NCCN1CCOCC1)CC(C)O2 (configuration not stated) | n | n | u | n | n | n
COc1ccc(NC(=O)c2nnn(Cc3nc(-c4cc(OC)c(OC)c(OC)c4)oc3C)c2C)cc1 | n | n | u | x | n | x
COc1ccc(S(=O)(=O)Oc2ccc3ccccc3c2)cc1 | 29.1µM | 16.4µM | 16.4µM | n | u | n
Cc1nc2nc(C)n(CCN3CCOCC3)c(=O)c2c(-c2cccc([N+](=O)[O-])c2)c1C(=O)CCCCCCCCCCN1CCC(c2ccccc2)(c2ccccc2)CC1 | u | u | 7.31µM | u | u | 20.6µM
CCN(CC)CCNC(=O)c1cnn(-c2ncc3c(n2)-c2ccc(OC)cc2CC3)c1C | n | n[9.04 µM] | x | x | x | x
COc1cccc(NC(=O)C2CCN(c3nc4ccccc4nc3C(F)(F)F)CC2)c1 | 15µM | 23µM | n | x | n | x
CCOc1ccccc1N1CCN(C(=O)C2c3ccccc3Oc3ccccc32)CC1 | 23µM | 23µM | 15µM | u | 13µM | 18µM
O=C(c1ccc(OC2CCN(Cc3ccccc3OC(F)F)CC2)cc1)N1CCCC1 | n | n | n | n | n | n
O=C(OCc1ccccc1)N1CCCCC1c1c(Cl)cccc1Br (configuration not stated) | u | u | n | n | n | u
Cc1ccc(S(=O)(=O)N2CCN(C(=O)c3cccc(-n4cccc4)c3)CC2)cc1 | u | 16µM | u | n | n | n
O=C(Nc1ccc(F)cc1)Nc1nnc(-c2ccncc2)s1 | 21µM | u | n | n | n | n
CC(=O)N1CCN(CC(=O)Nc2c(Cl)ccc(C)c2Cl)CC1 | n | n | u | n | n | n
CN(Cc1ccccc1)S(=O)(=O)c1ccc(NC(=O)C2CCCO2)cc1 (configuration not stated) | u | u | n | n | n | n
CCC(C)c1ccc(NC(=S)NCCn2cc(Cl)cn2)cc1 (configuration not stated) | 21µM | u | u | n | u | n
COc1cccc(-c2nc(-c3ccccc3)c3ccc(Cl)cc3n2)c1 | n | n | n | n | n | n
CCC1CCCCN1S(=O)(=O)c1ccc(C(=O)N(CCCN(C)C)c2nc3cc4c(cc3s2)OCO4)cc1 (configuration not stated) | u | 16µM | n | u | n | u
SMILES | TDP1 cell noCPT | DT40 TDP1 CPT | KB-V1 cytotox | HT1080-NT tox | KB-3-1 cytotox | HT1080 IDH1KD tx
Cc1ccc(S(=O)(=O)N2CCCC2)cc1C(=O)NCC(C)(C)N1CCOCC1 | u | n | n | n | n | n
COc1ccc(/C=N/NC(=O)c2cc(-c3cccnc3)nc3ccccc23)c(OC)c1 | 4.6µM | u | n | n | u | n
O=C(Cc1ccc2c(c1)OCCO2)N/N=C/c1ccco1 | n | n | n | n | n | n
COc1ccc(NC(=O)C#Cc2ccccc2)cc1OC | u | 6.51µM | u | u | 18.4µM | 18.4µM
COc1ccccc1CNC(=O)CCC1N=C2c3ccccc3N=C(SCc3ccc(C)cc3C)N2C1=O (configuration not stated) | u | 16.4µM | u | x | n | x
CCC(=O)N1CCN(CCN=CC2=C(O)CC(C)(C)CC2=O)CC1 | n | n | n | n | n | n
COc1ccc(-c2csc(NC(=O)CN3C(=O)C4CC=CCC4C3=O)n2)cc1OC (configuration not stated) | 8.2µM | u | n | n | n | n
CC(C)C[C@H]1CNC(=S)N1CC1CCN(CCC23CC4CC(CC(C4)C2)C3)CC1 | 16.4µM | u | n | n | u | n
CC(C)(C)c1ccc(C(=O)Nc2nnc(C3=COCCO3)o2)cc1 | 16.4µM | 13µM | u | n | u | n
CCN(CC)C(=O)C1=C(C)N(CCCN2CCCC2=O)C(=O)C(CC(=O)NC2CCCC2)C1 (configuration not stated) | n | n | n | n | n | n
COC(=O)[C@@H]1CCCN1C(=O)c1cnn(-c2ncc3c(n2)-c2ccccc2CCC3)c1C1CC1 | 16.4µM | u | x | x | x | x
CC1CCCCN1C(=O)c1cccc(NC(=O)c2ccccc2)c1 (configuration not stated) | n | n | n | n | n | n
O=C(Nc1ccccc1)N1CCCC2(CCNCC2)C1 | n | n | x | x | x | x
O=C(c1csnn1)N1CCC2(CC1)CCN(c1ncccn1)CC2 | u | n | x | x | x | x
Nc1nc(SCc2ccccn2)c2ncn(C3OC(CO)C(O)C3O)c2n1 (configuration not stated) | n | n | n | n | u | n
COc1ccc(C(=O)CC(=O)C(=O)Nc2ccc(C)cc2Cl)cc1 | 16.4µM | u | n | n | n | n
Cc1ccc(S(=O)(=O)NNc2c3ccccc3nc3ccc(Cl)cc23)cc1 | 8.2µM | 23µM | u | n | n | n
COc1ccc(C(=O)NCC(c2cccs2)N2CCc3ccccc32)cc1OC (configuration not stated) | 21µM | u | n | n | n | n
